Columns and labels:
Details in all cases: concentration: 1 μM, replicates: in singlicate; n = 1
SNARK = test system: T1, SNARK
T1 construct: gene NUAK2

SNRK = test system: SNRK
SRC = test system: SRC
SRMS = test system: SRMS
SRPK1 = test system: SRPK1
SRPK2 = test system: SRPK2
SRPK3 = test system: SRPK3
STK16 = test system: STK16
STK33 = test system: STK33
STK35 = test system: STK35
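Note: KINOMEscan kinase panel screen.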

| SMILES | %Inh (SNARK) [%] | %Inh (SNRK) [%] | %Inh (SRC) [%] | %Inh (SRMS) [%] | %Inh (SRPK1) [%] | %Inh (SRPK2) [%] | %Inh (SRPK3) [%] | %Inh (STK16) [%] | %Inh (STK33) [%] | %Inh (STK35) [%] |
| --- | --- | --- | --- | --- | --- | --- | --- | --- | --- | --- |
| c1ccc(-c2n[nH]cc2Nc2ccnc3ccccc23)nc1 [GW694077] | 27 | 0 | 0 | 0 | 69 | 46 | 90 | 15 | 6 | 0 |
| Cn1cc(-c2[nH]c3cc(NC(=O)[C@H](N)C4CCCCC4)cc4c3c2C=NNC4=O)cn1 | 97.9 | 1 | 98.3 | 75 | 99 | 77 | 82 | 66 | 37 | 53 |
| Cc1cccc(Nc2nc(N[C@H]3CCNC3)ncc2C(N)=O)c1.Cl [GSK2197149] | 34 | 0 | 85 | 0 | 72 | 0 | 76 | 12 | 40 | 1 |
| CSc1cccc2c(-c3ccncn3)c(-c3ccc(F)cc3)nn12 [GW514786] | 0 | 0 | 1 | 0 | 0 | 0 | 100 | 3 | 0 | 0 |
| COc1cccc(C2=C(Nc3ccc(Cl)c(C(=O)O)c3)C(=O)NC2=O)c1 [SB-390769] | 100 | 100 | 0 | 100 | 13 | 0 | 17 | 8 | 0 | 0 |
| CC(C)(C)c1ccc2nccc(Nc3cccc(O)c3)c2c1 [GW856795] | 0 | 0 | 96.7 | 0 | 0 | 9 | 20 | 0 | 0 | 0 |
| COc1cc2c(cc1OCCN1CCNCC1)ncc1c3ccc(C#N)cc3[nH]c21 | 94.6 | 12 | 0 | 19 | 36 | 0 | 42 | 9 | 19 | 0 |
| CN(C)Cc1ccc(-c2ccc3c(Nc4ccc(Oc5ccccn5)cc4)ccnc3c2)o1 [GW567148] | 12 | 0 | 36 | 94.5 | 0 | 0 | 0 | 0 | 55 | 66 |
| COc1cc(Nc2nccc(-c3c(-c4cccc(NC(=O)c5c(F)cccc5F)c4)nn4ncccc34)n2)cc(OC)c1OC [GSK327238] | 95.2 | 0 | 99.9 | 98.5 | 38 | 0 | 0 | 67 | 22 | 96.9 |
| Nc1ncc(-c2cccnc2)c2scc(-c3ccc4c(c3)CCN4C(=O)Cc3ccccc3)c12 [GSK683281] | 4 | 1 | 37 | 8 | 32 | 0 | 28 | 4 | 20 | 0 |
| O=C(Nc1cccc(-c2nn3ncccc3c2-c2ccnc(Nc3ccccc3)n2)c1)c1c(F)cccc1F [GSK198271] | 32 | 45 | 62 | 94.9 | 32 | 0 | 0 | 7 | 0 | 79 |
| Cn1cc(-c2ccc3c(c2)CCN3C(=O)Cc2cccc(Cl)c2)c2c(N)ncnc21 [GSK2606590] | 18 | 0 | 21 | 0 | 0 | 0 | 11 | 11 | 0 | 0 |
| Fc1ccc(-c2ncn(C3CCNCC3)c2-c2ccnc(Oc3ccc(-c4ccccc4)cc3)n2)cc1 [SB-245391] | 16 | 23 | 11 | 3 | 5 | 0 | 5 | 14 | 21 | 0 |
| CCCCc1nn2ncccc2c1-c1ccnc(Nc2ccc(N3CCN(C)CC3)cc2)n1 [GW684941] | 90.2 | 0 | 98.8 | 0 | 63 | 6 | 26 | 86 | 39 | 0 |
| O=c1[nH]cc(-c2ccc(N3CCOCC3)cc2)c2sc(-c3cn[nH]c3)cc12 [GSK2276055] | 15 | 0 | 0 | 8 | 17 | 0 | 0 | 35 | 0 | 0 |
| Cc1ccc(S(=O)(=O)Nc2ccc(Nc3nccc(Nc4cccc5[nH]ncc45)n3)cc2)cc1 [GSK581271] | 0 | 0 | 64 | 0 | 51 | 5 | 9 | 43 | 0 | 55 |

| SMILES | %Inh (SNARK) [%] | %Inh (SNRK) [%] | %Inh (SRC) [%] | %Inh (SRMS) [%] | %Inh (SRPK1) [%] | %Inh (SRPK2) [%] | %Inh (SRPK3) [%] | %Inh (STK16) [%] | %Inh (STK33) [%] | %Inh (STK35) [%] |
| --- | --- | --- | --- | --- | --- | --- | --- | --- | --- | --- |
| Clc1ccc(-c2nn3ncccc3c2-c2ccnc(Nc3ccc4c(c3)OCCO4)n2)cc1 [GW829116] | 0 | 0 | 44 | 13 | 0 | 0 | 0 | 32 | 0 | 0 |
| Nc1n[nH]c2cnc(-c3ccccc3)cc12 [SB-642124] | 60 | 0 | 0 | 0 | 22 | 3 | 24 | 45 | 31 | 0 |
| O=C(NC1CCN(c2ccnc(Nc3ccc(F)cc3)n2)C1)c1cc2ccccc2s1 (centres unmarked) [GSK1379716] | 0 | 0 | 1 | 0 | 31 | 37 | 4 | 15 | 0 | 6 |
| CCn1c(-c2nonc2N)nc2c(C#CC(C)(C)O)nc(OC[C@H](N)c3ccccc3)cc21 [GSK943949] | 92.8 | 0 | 1 | 4 | 41 | 0 | 24 | 9 | 0 | 0 |
| Nc1ncc(-c2ccc3nccc(-c4ccncc4)c3c2)cc1S(=O)(=O)N1CCOCC1 [GSK1627798] | 8 | 0 | 0 | 0 | 0 | 0 | 4 | 22 | 0 | 0 |
| O=C(Nc1n[nH]c2nc(-c3ccc(O)cc3)ccc12)C1CC1 [SB-710363] | 0 | 0 | 0 | 2 | 20 | 0 | 25 | 73 | 0 | 0 |
| CC(=O)Nc1nc2cnc(Nc3cc(NC(=O)c4cccc(C5(C#N)CC5)c4Cl)ccc3C)nc2s1 | 0 | 0 | 45 | 0 | 39 | 5 | 0 | 11 | 0 | 0 |
| Cn1cc(-c2ccc3c(c2)CCN3C(=O)Cc2cccc(F)c2)c2c(N)ncnc21 [GSK2603358] | 10 | 0 | 4 | 0 | 0 | 0 | 9 | 13 | 0 | 0 |
| COc1ccc(Nc2nccc(N3CCC(NC(=O)Nc4cccc(OC)c4)C3)n2)cc1 (centres unmarked) [GSK1379742] | 0 | 0 | 5 | 0 | 12 | 0 | 0 | 0 | 0 | 2 |
| CCS(=O)(=O)c1ccc(OC)c(Nc2nccc(-c3c(-c4cccc(NC(=O)c5c(F)cccc5F)c4)nn4ncccc34)n2)c1 [GSK326180] | 0 | 0 | 0 | 99.3 | 24 | 0 | 0 | 25 | 7 | 0 |
| COc1cccc(-c2ccc3c(NC(=O)C4CC4)n[nH]c3n2)c1 [SB-710903] | 0 | 0 | 0 | 0 | 10 | 50 | 0 | 26 | 0 | 0 |
| COc1ccc(-c2coc3ccc(-c4nnc(SCc5ccc(OC)c(C(F)(F)F)c5)o4)cc23)cc1 | 35 | 21 | 4 | 0 | 8 | 0 | 0 | 17 | 7 | 0 |
| COc1cc(Nc2nccc(-c3c(-c4cccc(NC(=O)c5c(F)cccc5F)c4)nn4ccccc34)n2)cc(OC)c1OC [GSK323521] | 40 | 0 | 22 | 0 | 0 | 21 | 30 | 15 | 11 | 0 |
| Cl.c1ccc(-c2ccc3c(Nc4ccc5[nH]ccc5c4)ccnc3c2)nc1 [GW440138] | 4 | 0 | 60 | 0 | 38 | 22 | 0 | 0 | 0 | 0 |
| CN1CCN(Cc2cccc(-c3ccc4c(Nc5ccc(Oc6ccccc6)cc5)ccnc4c3)c2)CC1 [GW578342] | 0 | 0 | 34 | 97.1 | 69 | 20 | 0 | 2 | 13 | 70 |
| COc1cc(Nc2nccc(N3CCC(NC(=O)c4cc5ccccc5s4)C3)n2)cc(OC)c1OC (centres unmarked) [GSK1379760] | 20 | 0 | 21 | 8 | 61 | 0 | 22 | 10 | 0 | 9 |

— article PMC5540273 (PLoS ONE, 2017)
